# Whole data set: some 35,000 sequences, median “fluorescence intensity (a.u.)” near 10,000, cut for the highest 2% near 52,000. This excerpt belongs to a sample that is enriched for the highest values.
# Target: T1, OsWOX13 (Oryza sativa, UniProt Q5QMM3 1-267)
# T1 sequence: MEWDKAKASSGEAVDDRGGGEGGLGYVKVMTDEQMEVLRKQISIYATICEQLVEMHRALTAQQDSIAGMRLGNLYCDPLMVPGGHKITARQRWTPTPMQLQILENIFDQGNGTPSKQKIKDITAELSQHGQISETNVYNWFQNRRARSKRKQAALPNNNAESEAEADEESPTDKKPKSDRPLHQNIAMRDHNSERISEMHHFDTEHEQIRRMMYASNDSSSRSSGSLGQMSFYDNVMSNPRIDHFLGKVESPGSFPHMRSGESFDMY
# Experiment: protein-binding microarray (RPBM); PBS, 2% BSA, 51.3 ng/ul salmon testes DNA, 50 uM zinc acetate, 200 nM TF, 25 C, 1 h; high values mean tight binding
# Conditions: protein: recombinant; tags: N-terminal polyhistidine and DsRed monomer fusion (pET32a); label: CyDye5-dUTP incorporated in the synthesized complementary strand; 3' TTTTT single-stranded linker to array surface; dsDNA, one strand shown
# Outline: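 Per-feature fluorescence intensity (arbitrary units), read on an Axon 4000B scanner, is the binding signal. Transcription factors carrying an N-terminal polyhistidine tag and DsRed fusion were expressed in E. coli BL21-CodonPlus and purified on Ni–NTA. A custom Agilent array, made double-stranded by primer extension with Cy5-dUTP and blocked with 2% BSA, was incubated with 200 nM protein in PBS, 2% BSA, salmon testes DNA and 50 µM zinc acetate at 25 °C for 1 h and then washed.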
row,Sequence,binding signal
1,TTGATAGATTGATCGTTAGTGCTTTTGTCCAATTTGTTCACGGAGTCACCTAGTGCAG,64200 fluorescence intensity (a.u.)
2,TTATTACAATTTAATTATATTTTAATTATTCTAAAAGCTTCGGAGTCACCTAGTGCAG,20200 fluorescence intensity (a.u.)
3,TGGATGATTGGTGAGATAGGTGTTCCTTATAATTATAGGGCGGAGTCACCTAGTGCAG,54800 fluorescence intensity (a.u.)
4,ACTAATGACGGATTAATTAGGCTTAATAAATTCGTCTCGCCGGAGTCACCTAGTGCAG,51500 fluorescence intensity (a.u.)
5,CATAATTGCTGATATTTTGTCTTTGGAGTTTGATCCATGGCGGAGTCACCTAGTGCAG,44200 fluorescence intensity (a.u.)
6,ATAGTGATAGGTCTGTCAATGCAGTGAGGTCCTGAAAACCCGGAGTCACCTAGTGCAG,8210 fluorescence intensity (a.u.)
7,TTCTAATTAATCACGCGTTAATGGACCGCTCCGTTTTCCGCGGAGTCACCTAGTGCAG,42300 fluorescence intensity (a.u.)
8,TTTGCCACTAATTAATCTACTAATGGCTTATGATAGTCATCGGAGTCACCTAGTGCAG,10700 fluorescence intensity (a.u.)
9,TGTCTGACTGACTGACTGGCTGCTGCTGCTGCTCATTCCTCGGAGTCACCTAGTGCAG,23800 fluorescence intensity (a.u.)
10,TTTGTTATAATTGATATTTAATTAATCATATGGTAATTACCGGAGTCACCTAGTGCAG,27800 fluorescence intensity (a.u.)
11,GTGCTTTAATCAGTAATTTTGCAATTGCTTTTGAATTTCACGGAGTCACCTAGTGCAG,5640 fluorescence intensity (a.u.)
12,AGTTTATGATAATTTAAATTTATATAGTATGTAGAATGGTCGGAGTCACCTAGTGCAG,14400 fluorescence intensity (a.u.)
13,AAGAGATTGGAATCGGGCGTACCGGAGAACTTTGGAGATGCGGAGTCACCTAGTGCAG,12100 fluorescence intensity (a.u.)
14,ATTGATTTAATGAAAATAATTTAATATTATAAATATTACTCGGAGTCACCTAGTGCAG,35700 fluorescence intensity (a.u.)
15,TTCTGATTGATGTCAGGAGTGGCGTGCGTACCAGTGCTGTCGGAGTCACCTAGTGCAG,58100 fluorescence intensity (a.u.)
16,CCAAATTAAGCCATTAATTAATAAAACAATATCATTAGGACGGAGTCACCTAGTGCAG,28900 fluorescence intensity (a.u.)
17,GAATAATCAATTGCCGAATACGTTCTGGACATGGATATTGCGGAGTCACCTAGTGCAG,6880 fluorescence intensity (a.u.)
18,CATTGATTGGATCGTACGCTTGTGTTGCATGACCAATGATCGGAGTCACCTAGTGCAG,44200 fluorescence intensity (a.u.)
19,CAGGCTGCTTAATTACATATATCTAGATATATATATTATTCGGAGTCACCTAGTGCAG,3870 fluorescence intensity (a.u.)
20,CTAATTTTATGGTTAATGGACACGATTTAATCTAGACTCTCGGAGTCACCTAGTGCAG,13800 fluorescence intensity (a.u.)
21,GATTAATTTACTAGACGAATCTTTTAAGCCTAATTACTCCCGGAGTCACCTAGTGCAG,36100 fluorescence intensity (a.u.)

row,Sequence,binding signal
1,TTCGGTTTTATTTTAATTGACATTTTGGACAATGATACGGCGGAGTCACCTAGTGCAG,27900 fluorescence intensity (a.u.)
2,TTAACAGATTCTTCTTAATTAATAAATAAGCTGTCATGATCGGAGTCACCTAGTGCAG,17300 fluorescence intensity (a.u.)
3,ATGACAGCAATTCCGATATCTAATAAGATTGAAAATATTGCGGAGTCACCTAGTGCAG,14800 fluorescence intensity (a.u.)
4,AGCTAAATTGATTCGTGCACCCAAGTCAACAAGAAAACGTCGGAGTCACCTAGTGCAG,38900 fluorescence intensity (a.u.)
5,ATGTTAATGCAAAATAAATTAAATACATAGCAAGGTACTACGGAGTCACCTAGTGCAG,11200 fluorescence intensity (a.u.)
6,GCAAGTGTGATTGATCATTACTTGCTTGGTCTGATGGTTGCGGAGTCACCTAGTGCAG,48300 fluorescence intensity (a.u.)
7,ATAACTATTTAATTGACATGCAATAAATATAAATGGGTAGCGGAGTCACCTAGTGCAG,52600 fluorescence intensity (a.u.)
8,TACATGATGGGAAAATAGACTTTTGCAGCAGAGATTGAATCGGAGTCACCTAGTGCAG,10200 fluorescence intensity (a.u.)
9,ACATTAATGATTAGAGACCATATTGTCATCAACTATTGTACGGAGTCACCTAGTGCAG,30800 fluorescence intensity (a.u.)
10,CTGATTAACTCTTCAATCAAATCCCTAACTTGAGTGCATGCGGAGTCACCTAGTGCAG,57200 fluorescence intensity (a.u.)
11,GATATGATATTGACACATGATATGTAATTATATATAGAGCCGGAGTCACCTAGTGCAG,11400 fluorescence intensity (a.u.)
12,CATCGAACATCATGAATTTGATTGGCTTCTACTTTCACGACGGAGTCACCTAGTGCAG,17100 fluorescence intensity (a.u.)
13,GATTAATTAGATTTAATAAATTCATCTCGCAGTTTACAGGCGGAGTCACCTAGTGCAG,62200 fluorescence intensity (a.u.)
14,ATTAATTATCTAATTAATTAATTAGCCCATCTGCTTACTTCGGAGTCACCTAGTGCAG,65000 fluorescence intensity (a.u.)
15,TGTTGCTGTTGATTAGCTCTCACCTAATTTGTTGTGTATGCGGAGTCACCTAGTGCAG,18100 fluorescence intensity (a.u.)
16,GTCCGTAATTGATCATATTTATCATTTAAATTACTCAGTGCGGAGTCACCTAGTGCAG,61900 fluorescence intensity (a.u.)
17,AAGTTGATTACTTAAACTGATTGACAGGGAGGCGGTTGAACGGAGTCACCTAGTGCAG,56600 fluorescence intensity (a.u.)
18,GCCTAATTAATCCATGATTAGCCTATGTGATGCTATAGTACGGAGTCACCTAGTGCAG,52700 fluorescence intensity (a.u.)
19,CTAATCAAAATGTAATTAACTCATTTATATATTACGGAAACGGAGTCACCTAGTGCAG,21800 fluorescence intensity (a.u.)
20,CCCTAATCCCATTTAATCAGCACAGCTTCTTAATTACTCCCGGAGTCACCTAGTGCAG,6810 fluorescence intensity (a.u.)
21,TTCTAATCAAGCTTTCTGGTTAATTTCTCTATGAATTTAACGGAGTCACCTAGTGCAG,5250 fluorescence intensity (a.u.)

# From PMC7819943, “Rice protein-binding microarrays: a tool to detect cis-acting elements near promoter regions in rice”
